Shown is part of a subset that was picked to be rich in hits.
miR122 inh: activators of miR-122 sensor in Huh7 cells | Huh7 psiCHECK-miR122 Renilla luciferase sensor, 48 h | activation, % at 12.5 µM | hit rate 0.14% among 340,000;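 active = mean activation of 30% or more, with every replicate also reaching 30%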;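 note: 0% = median of neutral control wells and 100% = median of positive control wells; higher luciferase signal means stronger suppression of miR-122 activity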
* marks the source's active call; other numbers are inactive results.

SMILES	miR122 inh
O=C(N/N=C/c1cccc(F)c1)c1csc2c1CCCC2	-95
C[C@H]1CN([C@@H](C)CO)S(=O)(=O)c2ccc(-c3ccncc3)cc2O[C@@H]1CN(C)C(=O)Nc1ccc(F)cc1	6
C[C@@H]1CN([C@@H](C)CO)C(=O)Cc2cc(NC(=O)c3ccncc3)ccc2O[C@H]1CN(C)Cc1ccc(-c2ccccc2)cc1	32*
C[C@H](CO)N1C[C@H](C)[C@H](CN(C)C(=O)Nc2ccccc2F)Oc2ncc(-c3cccc(F)c3)cc2C1=O	0
C[C@@H]1CN([C@H](C)CO)C(=O)c2cc(-c3ccccc3)cnc2O[C@H]1CN(C)C(=O)Nc1ccc2c(c1)OCO2	-5
C[C@H]1CN([C@@H](C)CO)C(=O)c2cc(-c3ccccc3F)cnc2O[C@H]1CN(C)C(=O)NC1CCCCC1	-13
CCCNC(=O)N(C)C[C@H]1Oc2ncc(C#C[C@H](C)O)cc2C(=O)N([C@H](C)CO)C[C@@H]1C	1
CC(C)CC#Cc1cnc2c(c1)C(=O)N([C@@H](C)CO)C[C@H](C)[C@@H](CN(C)C(=O)CC1CC1)O2	1
COc1cc(/C=N/Nc2nc(Nc3ccc(C)cc3)nc(-n3nc(C)cc3C)n2)cc(OC)c1OC	47*
C[C@@H]1CN([C@H](C)CO)S(=O)(=O)c2ccc(/C=C/c3ccccc3)cc2O[C@@H]1CN(C)C(=O)Nc1cccc(F)c1	-32
CCOc1ccc2nc(NS(=O)(=O)c3cccs3)sc2c1	34*
O=C(C(c1ccccc1)c1ccccc1)N1CCOCC1	-213
Cc1cccc(NC(=O)Nc2ccc3c(c2)C(=O)N(C)[C@H]2CC[C@@H](CC(=O)NCc4ccccc4Cl)O[C@H]2CO3)c1	37*
C[C@H]1CN([C@@H](C)CO)S(=O)(=O)c2ccc(C3=CCCCC3)cc2O[C@@H]1CN(C)C(=O)CC1CC1	-23
COc1ccc(-c2ccc(C#N)c(OC(=O)c3c(Cl)cccc3Cl)n2)cc1	32*
COCC(=O)N(C)C[C@@H]1Oc2cc(-c3cncnc3)ccc2S(=O)(=O)N([C@@H](C)CO)C[C@@H]1C	1
CCOC(=O)/C(C#N)=C1/C=CN(Cc2ccccc2)C=N1	33*
C[C@H](CO)N1C[C@H](C)[C@H](CN(C)S(=O)(=O)c2cccs2)Oc2ncc(Br)cc2C1=O	-3
C[C@H]1CN([C@@H](C)CO)C(=O)c2cc(C#Cc3ccccc3)cnc2O[C@H]1CN(C)Cc1ccccn1	4
Cc1ccc(S(=O)(=O)Nc2cc(C)c(O)c(S(=O)(=O)c3ccc(C)cc3)c2)cc1	-140
C[C@H]1CN([C@@H](C)CO)C(=O)c2cc(Br)cnc2O[C@H]1CN(C)C(=O)c1ccc2c(c1)OCO2	-4
O=S(=O)(NCc1cccs1)c1cccc(S(=O)(=O)N2CCCCC2)c1	-91
CNc1nc(NCCOc2ccccc2)c2sccc2n1	37*
CCCN(C)C[C@@H]1Oc2cc(C#CC3CC3)ccc2S(=O)(=O)N([C@H](C)CO)C[C@@H]1C	5
COc1ccc(OC)c(NS(=O)(=O)c2ccc(N3CCCC3=O)cc2)c1	-120
SMILES	miR122 inh
CCC(=O)Nc1ccc2c(c1)OC[C@@H](C)N(Cc1ccccc1F)C[C@H](C)[C@H](OC)CN(C)C2=O	-2
COCC#Cc1ccc2c(c1)O[C@@H](CN(C)C(=O)C1CCOCC1)[C@H](C)CN([C@@H](C)CO)S2(=O)=O	-13
C[C@@H]1CN([C@@H](C)CO)C(=O)c2cc(C#Cc3cccc(F)c3)cnc2O[C@@H]1CN(C)CC1CCOCC1	4
Cc1ccsc1/C=N/NC(=O)CSCc1ccc(Cl)cc1	36*
C[C@@H]1CN([C@@H](C)CO)C(=O)c2cc(C#CCc3ccccc3)cnc2O[C@@H]1CN(C)Cc1ccccn1	2
C[C@H](CO)N1C[C@H](C)[C@@H](CN(C)C(=O)Nc2ccccc2F)Oc2ncc(/C=C/c3ccccc3)cc2C1=O	-9
CC(=O)N(C)C[C@H]1Oc2cc(C#CC3(O)CCCC3)ccc2S(=O)(=O)N([C@H](C)CO)C[C@@H]1C	2
C[C@@H]1CN([C@H](C)CO)C(=O)Cc2cc(NC(=O)Nc3ccc(C(F)(F)F)cc3)ccc2O[C@@H]1CN(C)C(=O)Nc1cccc2ccccc12	-112
CC(C)CC#Cc1cnc2c(c1)C(=O)N([C@H](C)CO)C[C@H](C)[C@@H](CN(C)C(=O)NC1CCCC1)O2	-7
C[C@H](CO)N1C[C@H](C)[C@@H](CN(C)C(=O)Cc2ccccc2)Oc2ncc(C#CC3(O)CCCC3)cc2C1=O	-4
C[C@H](CO)N1C[C@H](C)[C@H](CN(C)C(=O)Cc2ccccn2)Oc2ncc(/C=C/c3ccccc3)cc2C1=O	5
C[C@@H]1CN([C@@H](C)CO)C(=O)Cc2cc(NC(=O)Nc3ccc(C(F)(F)F)cc3)ccc2O[C@H]1CN(C)Cc1ccc(Oc2ccccc2)cc1	35*
CCCn1c(CC)nc([N+](=O)[O-])c1S(=O)(=O)c1ccccc1	48*
CC(C)C#Cc1cnc2c(c1)C(=O)N([C@@H](C)CO)C[C@H](C)[C@@H](CN(C)C(=O)c1ccccc1)O2	2
C[C@@H]1CN([C@H](C)CO)C(=O)c2cc(-c3ccc(F)cc3)cnc2O[C@H]1CN(C)Cc1ccccn1	3
C[C@@H]1CN([C@@H](C)CO)C(=O)c2cc(-c3cccc(F)c3)cnc2O[C@H]1CN(C)CC1CCCC1	10
C[C@@H]1CN([C@H](C)CO)S(=O)(=O)c2ccc(C#Cc3ccccn3)cc2O[C@H]1CN(C)Cc1cccc(F)c1	-36
O=S(=O)(NC1CCCCC1)c1cccc(-c2nnc(-c3ccccc3)o2)c1	-100
C[C@@H]1CN([C@H](C)CO)C(=O)Cc2cc(NC(=O)Nc3cccc4ccccc34)ccc2O[C@@H]1CN(C)C(=O)Nc1cccc2ccccc12	-99
C/C=C/c1cnc2c(c1)C(=O)N([C@@H](C)CO)C[C@H](C)[C@@H](CN(C)S(=O)(=O)c1ccc(C)cc1)O2	-2
Cc1cccc(C)c1NC(=O)CSCC(=O)c1ccc(O)c(O)c1	35*
CCOc1ccc(C)cc1S(=O)(=O)NC1CCCCC1	-283
CCCN(C)C[C@@H]1Oc2cc(C#CC3(O)CCCC3)ccc2S(=O)(=O)N([C@@H](C)CO)C[C@@H]1C	2
Cc1ccc(NC(=O)CN(C)C(=O)Cn2ncc(Cl)c(Cl)c2=O)cc1	71*
CO[C@H]1CN(C)C(=O)c2cc(NS(=O)(=O)CC(F)(F)F)ccc2OC[C@@H](C)N(C)C[C@@H]1C	0
SMILES	miR122 inh
COCC#Cc1cnc2c(c1)C(=O)N([C@@H](C)CO)C[C@H](C)[C@@H](CN(C)S(=O)(=O)c1cccc(OC)c1)O2	-6
CCCNC(=O)N(C)C[C@H]1Oc2cc(C#CCOC)ccc2S(=O)(=O)N([C@@H](C)CO)C[C@H]1C	-10
C[C@@H]1CN([C@@H](C)CO)C(=O)c2cc(-c3ccc(C(=O)N(C)C)cc3)cnc2O[C@@H]1CN(C)C(=O)c1cccnc1	-3
COCC(=O)N(C)C[C@H]1Oc2cc(-c3cccc(F)c3)ccc2S(=O)(=O)N([C@H](C)CO)C[C@H]1C	14
Cc1ccc(S(=O)(=O)N(C)C[C@@H]2Oc3ncc(C#CC(C)(C)O)cc3C(=O)N([C@H](C)CO)C[C@@H]2C)cc1	7
C[C@H](CO)N1C[C@H](C)[C@H](CN(C)S(C)(=O)=O)Oc2ncc(-c3cccc(F)c3)cc2C1=O	-22
COc1ccc(NC(=O)Nc2ccc3c(c2)CC(=O)N([C@@H](C)CO)C[C@@H](C)[C@@H](CN(C)C(=O)NC(C)C)O3)cc1	-101

From PubChem
